Pf growth 48h – P. falciparum growth inhibition at 48 hours (one generation). P. falciparum luciferase growth in erythrocytes, 48 h. Potency, µM (series often up to 28.7 µM), hits mostly inhibitors. 310,000 tested, 5.9% active
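Growth was read as firefly luciferase luminescence after a 48 h, 37 C, 5% CO2 exposure of compounds to reporter-bearing P. falciparum cultures (0.1% parasitemia, 2% hematocrit final) in Albumax-supplemented RPMI 1640.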
Pf growth 96h – P. falciparum growth inhibition at 96 hours; P. falciparum luciferase reporter growth, 96 h; AID 504834; 320,000 tested, 6.9% active; Potency, µM (doses to about 28.7 µM), usual class: inhibitors
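Cell-based qHTS: luciferase-tagged P. falciparum in erythrocytes (2% hematocrit, 0.05% parasitemia final) incubated with compounds for 96 hours, 37 C, 5% CO2; luciferase detection reagent then added and luminescence measured.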
NS1 function inh – inhibitors of influenza NS1 protein function; Potency, µM (highest dose often 46.1 µM); 270,000 tested, 0.4% active; calls by dose curve; note: actives are rising curves; nearly all actives have a fitted effect of over 50% in size
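S. cerevisiae expressing influenza A NS1, grown in glucose, washed, then diluted 1:100 into pH 6.0 -URA galactose medium with 23 nl compound. Growth recovery read as OD600; NS1-free strain serves as control.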
SARS PLP yeast – inhibitors of SARS-CoV papain-like protease in yeast | S. cerevisiae expressing SARS-CoV PLpro, growth rescue | Potency, µM (series often up to 32.9 µM), actives largely listed as activators | AID 485353 | 330,000 tested, 0.19% active; calls by dose curve; note: nearly all actives have a fitted effect of over 55% in size
Shiga inhibitor – Shiga toxin inhibition; 290,000 tested, 9.2% active; Vero cells, Shiga toxin protein synthesis inhibition reporter; AID 2315; inhibition, % at 38.7 µM; in the data active = inhibition mostly above about 28%, no sharp cut-off; inactive = mostly below about 43%
Cycloheximide cs – affects cycloheximide protein synthesis inhibition readout, counter-screen; cell reporter, cycloheximide protein synthesis inhibition counterscreen; max response, %; 300,000 tested, 12% active; AID 2314; in the data active = max response mostly above about 13%, no sharp cut-off; inactive = mostly below about 14%; note: read at 38.3 µM for the half of the compounds with a filed dose
Numbers stand for hits; 0 = inactive; ? = inconclusive; - = no result shown; [ ] = dose if it differs, or a comment. Only some compounds are listed: those with a hit (about 21% of all), similar ones and a draw of the others. Unless noted, calls come from the whole dose curve; as a rule, active = well fitted inhibition curve with a large enough effect; inconclusive = small, poorly fitted or top-dose-only effect, or another doubt; inactive = no such curve, though single readings can be large or run the other way.

SMILES | Pf growth 48h | Pf growth 96h | NS1 function inh | SARS PLP yeast | Shiga inhibitor | Cycloheximide cs
O=C(N/N=C/c1ccccc1O)C(=O)N1CCCCCC1 | 0 | 0 | 0 | 0 | 0 | 20
CC(=O)NC(CC(=O)N(Cc1ccccc1)c1cccc(C)c1)c1ccccc1 (stereo not given) | ? | ? | 0 | 0 | 0 | 0
O=C(NCc1ccccc1)C(c1ccc(F)cc1)N(Cc1ccc2c(c1)OCO2)C(=O)Cn1nnc(-c2cccs2)n1 (stereo not given) | 10.4µM | 0 | 0 | 0 | 0 | 0
COC(=O)c1cc(-c2ccc(C)cc2)n[nH]1 | 0 | 0 | 0 | 0 | 81.7 | 48.1
COc1cc(S(=O)(=O)n2nnc3ccccc32)c(OC)cc1Cl | 0 | 9.28µM | 0 | 0 | 0 | 0
O=C(N/N=C/c1cn(-c2ccccc2)nc1-c1ccc(F)cc1)c1ccc(Br)o1 | 8.3µM | ? | 0 | 0 | 0 | 0
O=C(OCc1cccc(C(F)(F)F)c1)c1cc([N+](=O)[O-])ccc1N1CCOCC1 | ? | ? | - | 0 | - | -
CCOc1ccc2c(c1)OC(c1ccc(C)cc1)(C(F)(F)F)NC2=O (stereo not given) | 1µM | 3.3µM | 0 | 0 | 53 | 27
c1ccc(CNc2nc(-c3cccnc3)cs2)cc1 | ? | 0 | 0 | 0 | 0 | 34.1
O=C(NNc1ncnc2c1cnn2-c1cccc(Cl)c1)c1ccco1 | 0 | ? | 0 | 0 | 0 | 0
CC(Oc1ccccc1)C(=O)N1CCN(c2ccc(N3CCCCCC3)nn2)CC1 (stereo not given) | ? | 10µM | - | 0 | - | -
CCOCCCNC(=O)c1c(N)n(-c2ccc3c(c2)OCO3)c2nc3ccccc3nc12 | ? | ? | 0 | 0 | 0 | 0
Cc1ccccc1Nc1nc(N)nc(COC(=O)CCS(=O)(=O)c2ccccc2)n1 | ? | 0 | 0 | 0 | 0 | 0
COc1ccc(NC(=O)CNc2cccc(C#N)c2)cc1Cl | 0 | 0 | 0 | 0 | 0 | 0
CC(Cc1ccccc1)NC(=O)CCCN1C(=O)c2ccccc2C1=O (stereo not given) | 0 | ? | 0 | 0 | 0 | 0
CC1(C)O[C@@H]2O[C@H]([C@@H]3COC(C)(C)O3)[C@H](N)[C@H]2O1 | - | - | 0 | - | - | -
COc1ccccc1/C=C/CN1CCCC(CCC(=O)NCc2ccc(F)c(F)c2)C1 (stereo not given) | ? | 0 | 0 | 0 | 0 | 0
Oc1cccc2ccc(N3CCOCC3)nc12 | 0 | 0 | 0 | 0 | 0 | 24.5
O=C(Nc1ccc(Cl)cc1C(=O)NCC1CCCO1)c1ccc(Cl)cc1Cl (stereo not given) | 8.28µM | 0 | 0 | 0 | 0 | 0
CC(=O)Nc1ccc(S(=O)(=O)N2c3ccccc3NC(=O)CC2C)c(Cl)c1 (stereo not given) | 2.08µM | 0 | 0 | 0 | 0 | 0
Cc1ccc(S(=O)(=O)NCC(C)n2nc(C)nc2C)cc1 (stereo not given) | 0 | 0 | 0 | 0 | 0 | 0
CCn1cc(CN2CCC(n3nccc3NC(=O)Cc3ccccc3)CC2)cn1 | 0 | 10.4µM | 0 | 0 | 0 | 0
N#CC1(NC(=O)COC(=O)c2nccnc2N)CCCCC1 | 0 | 0 | - | 0 | - | -
COc1cnc(-c2cccc(C(F)(F)F)c2)nc1OC | 0 | 0 | - | 0 | 0 | 0
COC(=O)CSc1nc2sc3c(c2c(=O)n1-c1ccccc1)CCN(C)C3 | ? | - | 0 | 0 | 0 | 0
SMILES | Pf growth 48h | Pf growth 96h | NS1 function inh | SARS PLP yeast | Shiga inhibitor | Cycloheximide cs
COc1cc2nc(N3CCN(C(=O)C4CCCO4)CC3)nc(N)c2cc1OC (stereo not given) | ? | 0 | 0 | 0 | 0 | 0
CC(C)N1C(=O)C(=O)N(CC(=O)N2c3ccccc3NC(=O)CC2C)C1=O (stereo not given) | 0 | 0 | - | 0 | - | -
Cc1cccc(C)c1NC(=S)NCCc1ccc(O)c(O)c1 | 10.4µM | 0 | - | 0 | 0 | 0
COc1ccccc1NC(=O)CSc1nnc(CCNC(=O)c2ccc(C)cc2)n1C | ? | 0 | 0 | 0 | 0 | 14.9
Cc1cccc(NC(=O)c2ccc3c(c2)OCCO3)c1 | 0 | ? | 0 | 0 | 41 | 0
COc1cccc(NC(=S)N(CCCN2CCOCC2)C(C)c2cc3cccc(OC)c3o2)c1 (stereo not given) | ? | 2.1µM | - | 0 | 0 | 0
CC(C)c1nnc(NC(=O)c2nc(S(=O)(=O)Cc3ccccc3F)ncc2Cl)s1 | 0 | 0 | 0 | 0 | 105.7 | 56.5
C/C(=N\NC(=O)c1nc2ccccn2c1C)c1ccco1 | 0 | 0 | 0 | 0 | 61.9 | 27.2
COC(=O)c1cc(S(=O)(=O)N2CCCCC2)ccc1N1CCOCC1 | ? | 0 | - | 0 | - | -
N#Cc1c(-c2ccccc2)ccnc1Oc1ccccc1 | 0 | 0 | 0 | 0 | 59 | 24
Cc1ccsc1C(=O)NCC(=O)OCc1ccccc1 | 0 | 0 | 0 | 0 | 60.7 | 29.6
O=C(Nc1nc(=S)ss1)c1c(F)cccc1F | 0 | 0 | 0 | 0 | 0 | 0
COc1ccc(NC(=O)CN2CCCCC2)c([N+](=O)[O-])c1 | 0 | 0 | 0 | 0 | 55.7 | 30.4
CC(C)Cn1c(/C=C/c2ccco2)nc2ccccc21 | 0 | ? | 0 | 0 | 0 | 19
Cc1csc2c(=O)sc(NC(=O)c3ccc(F)cc3Cl)nc12 | 0 | 0 | 0 | 0 | 0 | 0
O=C(CN1CCOCC1)Nc1nc(-c2ccccc2)cs1 | - | 0 | 0 | 0 | 0 | 0
COc1ccc(-c2nnc(SCc3ccccn3)n2C)cc1 | 0 | ? | 0 | 0 | 45.3 | 26.4
Cc1ccc(-n2cccn2)c(CN2CCC(CO)(CCc3ccccc3)CC2)c1 | ? | ? | 0 | 0 | 0 | 0
Cc1nn(C)cc1CN(C)C(=O)c1cc(-c2ccccc2)nc2ccc(Br)cc12 | 0 | ? | - | 0 | 0 | 0
Cc1ccc(-c2nc3ccccc3[nH]2)cc1NC(=O)c1ccc2c(c1)OCO2 | ? | ? | 0 | 0 | 0 | 13.8
FC(F)(F)c1ccccc1-n1c(-c2ccco2)n[nH]c1=S | 0 | 0 | 0 | 0 | 30 | 21
CCOc1ccc(Cc2c(C)[nH]c3ccc(C(=O)O)cc3c2=S)cc1 | 0 | 0 | 0 | 0 | 0 | 0
CCCCCCCC[n+]1cccc2c3ccccc3ccc21 | 1.2µM | 0 | - | 0 | 0 | 0
CC(C)Cn1c(NCCN(C)C)nc2c1c(=O)[nH]c(=O)n2C | 0 | - | 0 | 0 | 0 | 0
Cc1ccc(-n2c(C)cc(/C=c3/sc4nc5ccccc5n4c3=O)c2C)cc1 | 0 | 0 | 0 | 0 | 87 | 35
COc1ccc(C(C(=O)NC(C)(C)C)N(C(=O)CCC(=O)Nc2cc(C)on2)c2cccc(F)c2)cc1 (stereo not given) | ? | 0 | 0 | 0 | 0 | 0
CC1CCCCN1CCCNC(=O)c1ccc2nc(N3CCCCC3)sc2c1 (stereo not given) | 0 | ? | 0 | 0 | 0 | 0
O=C(c1ccc2ccccc2c1)C1CCCN(C(=O)c2noc3c2CCCC3)C1 (stereo not given) | 0 | ? | 0 | 0 | 0 | 0
